The list is not random: actives were taken first. Their share in the collection is about 9.2%.
NPC1 promoter act: activates the NPC1 promoter. Huh7 NPC1 promoter luciferase reporter, 24 h. 2.4% of 320,000 active. Potency, µM (series often up to 9.22 µM), without a hit: at the top dose activation, actives largely listed as activators; also: % of control where 0% means no effect; nearly all actives have a fitted effect of over 60% in size
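Huh7 reporter cells (NPC1 promoter driving luciferase) are dosed with compound for 24 h at 37 °C, 5% CO2; luciferase detection reagent is then added and luminescence measured after 10 min at ambient temperature.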
FLuc counter: counter-screen for miR-21 project: firefly luciferase inhibitors or activators; 6.9% of 360,000 active; Potency, µM (top dose mostly 57.5 µM), without a hit: top-dose activity change, negative = inhibition, hits mostly inhibitors; purified FLuc, Km substrates, luminescence inhibition; P08659;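 also: plate controls were vehicle for no effect and reference inhibitor for full effect; nearly all actives have a fitted effect of over 55% in size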
Target sequence (P08659 whole entry, looked up): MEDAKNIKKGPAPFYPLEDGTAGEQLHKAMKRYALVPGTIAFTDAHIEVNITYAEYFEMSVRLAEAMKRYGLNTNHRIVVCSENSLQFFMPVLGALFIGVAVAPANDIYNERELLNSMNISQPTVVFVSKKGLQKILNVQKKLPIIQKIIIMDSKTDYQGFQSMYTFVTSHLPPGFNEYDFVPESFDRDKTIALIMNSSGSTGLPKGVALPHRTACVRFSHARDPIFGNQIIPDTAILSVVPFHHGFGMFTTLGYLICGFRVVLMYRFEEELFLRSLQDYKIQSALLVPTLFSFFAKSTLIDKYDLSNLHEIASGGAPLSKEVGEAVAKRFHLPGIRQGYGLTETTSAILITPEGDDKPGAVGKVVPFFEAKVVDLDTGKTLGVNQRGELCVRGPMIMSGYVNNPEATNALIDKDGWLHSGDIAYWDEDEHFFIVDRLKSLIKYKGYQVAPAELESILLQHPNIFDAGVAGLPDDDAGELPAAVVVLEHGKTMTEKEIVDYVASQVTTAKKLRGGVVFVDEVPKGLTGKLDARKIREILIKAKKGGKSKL
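Biochemical qHTS of compounds, final roughly 60 µM downward over six points, against 10 nM purified firefly luciferase using Km concentrations of substrates (10 uM D-luciferin, 10 uM ATP) in Tris acetate pH 7.5 buffer; luminescence output.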
SMN2 splice enh: increases expression of the SMN2 splice variant; HEK293 SMN2-luciferase splicing reporter, luminescence, 30-36 h; Potency, µM (titrated, usually from 46.1 µM), for inactives: at the highest dose activity change, positive = activation, usual class: activators; 2.8% of 210,000 active; AID 1458; also: % of control where 0% means no effect; nearly all actives have a fitted effect of over 55% in size
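qHTS luciferase splicing reporter: luminescence rises when SMN2 exon 7 is included in transfected HEK293 cells. Compound exposure lasted 30-36 h at 37C, with 4.5 mM final sodium butyrate as control, followed by a ONE-Glo read.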
Rab9 prom act: Rab9 promoter activation; Huh7 Rab9 promoter-luciferase reporter, luminescence, 24 h; Potency, µM (titrated, usually from 9.22 µM), inactives show at the highest dose activation, negative = inhibition, actives largely listed as activators; 2.8% of 320,000 active; AID 485297; also: % of control where 0% means no effect; nearly all actives have a fitted effect of over 60% in size
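Quantitative HTS format; Huh7 Rab9-luciferase reporter cells (1500/well) receive compound 2 h post-plating, incubate 24 h at 37 °C, then get luciferase reagent for 10 min before luminescence reading.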
ELG1 genotoxic: induces genotoxicity in HEK293T cells with luciferase-tagged ELG1 | HEK293T ELG1-luciferase reporter, luminescence, 16 h | Potency, µM (top dose mostly 46 µM), for the others: at the highest dose activity change, positive = activation, most hits filed as activators | 1.3% of 330,000 active | AID 504466; also: % of control where 0% means no effect; nearly all actives have a fitted effect of over 60% in size
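HEK293T cells expressing luciferase-tagged ELG1 were exposed to compound or DMSO vehicle for 16 hr at 37 °C and 5% CO2. Luciferase activity was then measured with ONE-Glo after 30 min at room temperature.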
ELG1 repair inh: blocks ELG1-dependent DNA repair in HEK293T cells | HEK293T ELG1-luciferase reporter, luminescence, 16 h; DNA damage induced by 5-fluorouridine | Potency, µM (doses to about 46.1 µM), for the others: top-dose activity change, negative = inhibition, hits mostly inhibitors | 2.3% of 330,000 active | AID 504467; also: % is scaled to controls: 0 for no effect and ±100 for the full control effect; nearly all actives have a fitted effect of over 55% in size
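Quantitative HTS, concentration-response format. 2,000 cells/well co-treated with 5-fluorouridine and compound, 16 hr in 5% CO2 at 37 °C; ONE-Glo luminescence read after 30 min.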
The depositor's hits bear a star; u = inconclusive; x = not tested or not shown; [ ] = remark or other dose. Calls follow the shape of the dose curve; as a rule, active = well fitted curve in the direction sought with a large enough effect; inconclusive = small, poorly fitted or top-dose-only effect, or another doubt; inactive = no such curve, though single readings can be large; an effect the other way counts as inactive or inconclusive. Potency is read from the fitted curve at half-maximal effect.

SMILES | NPC1 promoter act | FLuc counter | SMN2 splice enh | Rab9 prom act | ELG1 genotoxic | ELG1 repair inh
Cn1c(CCc2ccc(N)cc2)nc2ccccc21 | 3.16µM* | 12µM* | 11.2µM* | 1.58µM* | u | u
Cc1ccsc1C(=O)N/N=C/c1ccc2c(c1)OCO2 | 0.708µM* | 1.51µM* | 2.51µM* | 0.631µM* | 2.31µM* | u
NS(=O)(=O)c1ccc2nc(-c3ccccc3)c(-c3ccccc3)nc2c1 | 0.1% | -2.5% | x | -6.5% | -2.9% | -5.3%
NC(=O)c1c(NC(=O)c2cccs2)sc2c1CCCCCC2 | u | 4.78µM* | u | 3.16µM* | 6.0% | u
CCC1CCCCN1C(=O)CSc1nnc(-c2cccs2)o1 (stereo unspecified) | u | 16.9µM* | u | 3.16µM* | 6.51µM* | u
Cc1[nH]c(=O)[nH]c(=O)c1/C=N/NC(=O)[C@H](C)N | -0.7% | 6.0% | x | u | -0.3% | 5.7%
NC(=O)c1c(NC(=O)c2ccccc2Cl)sc2c1CCC2 | u | 15.1µM* | x | u | u | u
COC(=O)COc1cccc(NC(=O)c2ccc(C)cc2)c1 | -7.0% | 12µM* | -3.4% | -1.0% | 3.1% | -4.4%
NC(=O)c1c(NC(=O)c2ccccc2F)sc2c1CCCC2 | 1.58µM* | 1.9µM* | x | 0.891µM* | u | u
CCCc1nc2ccccc2c(=O)n1/N=C/c1ccc(O)cc1 | 2.2% | 2.0% | -6.4% | u | -5.0% | 11.6µM*
CCCn1c(N)c(N(CCOC)C(=O)/C=C/c2cccc(Cl)c2)c(=O)[nH]c1=O | -8.6% | -2.6% | -23.0% | 3.4% | 4.9% | 3.1%
CSc1ncc(C(=O)Nc2cc(C)ccc2C)c(C)n1 | -0.6% | 2.8% | x | -0.6% | -0.6% | u
O=C(Nc1cccc(F)c1)c1ccc2c(c1)OCCO2 | u | 4.78µM* | x | 3.16µM* | u | u
CCCCN(c1ccccc1)c1ncnc2c1cnn2-c1ccc(Cl)cc1 | x | 13.5µM* | x | x | x | x
Cn1ccnc1SCC(=O)Nc1cc(S(=O)(=O)N2CCOCC2)ccc1Cl | -5.7% | 1.2% | 10.7% | -3.7% | 1.4% | 3.1%
Cc1cc(C)n(CCC(=O)N/N=C/c2ccc(O)cc2)n1 | 8.5% | 4.0% | 4.3% | 0.4% | 1.4% | 4.7%
O=[N+]([O-])c1ccc(Cl)c(CN2CCN(c3ncccn3)CC2)c1 | 1.5% | -0.6% | x | -5.4% | 2.0% | 12.5%
CC(=O)Nc1ccc2nc(-c3ccccn3)[nH]c2c1 | 3.55µM* | 19µM* | 11.2µM* | 2.82µM* | u | u
O=C(CSc1cn(Cc2ccccc2)c2ccccc12)Nc1nccs1 | 3.16µM* | 0.849µM* | u | 2.51µM* | 4.61µM* | u
C/C(=N\Nc1cc(C)nc(-c2ccccc2O)n1)c1ccccc1 | -1.3% | 9.53µM* | -21.0% | -2.8% | -8.3% | u
c1ccc(Nc2c(-c3c[nH]c4ccccc34)nc3ccccn23)cc1 | x | u | 15.8µM* | x | x | x
Clc1cccc(/C=N/N2CCN(Cc3ccccc3)CC2)c1 | u | 16.9µM* | x | u | u | u
Cc1nnc2c3ccccc3c(-c3ccc(O)cc3)nn12 | -2.9% | -0.1% | 28.6% | -4.6% | u | u
COc1cc(SC)ccc1C(=O)N1CCC(Cc2ccccc2)CC1 | -18.5%[46.1 µM] | x | x | -21.1%[46.1 µM] | x | x
Cc1nc2sccn2c(=O)c1S(=O)(=O)NC(C)c1ccccc1 (stereo unspecified) | -2.9% | 0.0% | x | 2.1% | -2.1% | u
SMILES | NPC1 promoter act | FLuc counter | SMN2 splice enh | Rab9 prom act | ELG1 genotoxic | ELG1 repair inh
COc1cc(NC(=S)N2CCN(S(=O)(=O)c3ccc(C)cc3)CC2)cc(OC)c1 | 1.1% | 0.2% | x | -0.7% | 3.3% | -11.0%
Cc1ccc(NC(=O)CN(C)C(=O)c2ccc(Sc3nncn3C)c([N+](=O)[O-])c2)cc1 | -4.6% | -2.2% | x | -1.4% | -0.4% | 29.6%
CC(C)CC(=O)N[C@H](C(=O)N[C@H](C(=O)N[C@@H](CC(C)C)[C@H](O)CC(=O)N[C@@H](C)C(=O)N[C@@H](CC(C)C)[C@H](O)CC(=O)O)C(C)C)C(C)C | x | x | 1.9%[20.6 µM] | x | x | x
CCn1c(=O)cc(OCC(=O)Nc2cccnc2)c2ccccc21 | -0.6% | -0.8% | -4.0% | 9.0% | 13.0% | u
CC(=O)c1ccc(/C=C/c2nc3ccccc3n2C)o1 | 1.26µM* | 5.36µM* | x | 1µM* | 16.4µM* | u
O=C(Nc1ccc([N+](=O)[O-])cc1)Nc1ccc2c(c1)OCCO2 | 1µM* | 2.13µM* | 6.31µM* | 0.794µM* | -6.3% | u
CCCCC1=CC2=C(c3ccco3)C(=O)C(C)(OC(=O)c3cccs3)C(=O)C2=CO1 (stereo unspecified) | x | x | -1.3% | x | x | x
CCCCNC(=O)c1cc(-c2ccc(OC)cc2)on1 | 3.98µM* | 8.49µM* | 14.1µM* | 3.16µM* | 8.2µM* | u
O=C(/C=C/c1ccc2c(c1)OCO2)N1CCOCC1 | 19.3% | 16.9µM* | x | 25.6% | 11.2% | u
CCOc1ccc(C(=O)Nc2cc(C)on2)cc1OCC | -1.0% | 2.8% | -3.2% | 1.4% | 11.7% | -0.4%
COc1ccc(-c2ccc(NC(=O)c3ccco3)cc2)nn1 | u | 1.2µM* | x | 0.1µM* | u | u
Brc1ccc(-c2cn3ccccc3n2)cc1 | 0.708µM* | 0.757µM* | x | 0.398µM* | u | u
Cn1c(=O)oc2cc(S(=O)(=O)N3CCC(C(=O)NCCc4ccccc4)CC3)ccc21 | 1.6% | 0.1% | x | 6.1% | 2.1% | -0.1%
CCOC(=O)C1=C(CC)Nc2ccccc2N=C1NC(=O)Nc1ccc(Cl)c(Cl)c1 | -2.3% | u | -11.6% | 0.4% | -1.8% | 18.4µM*
CCOC(=O)c1cnn(-c2ccccc2)c1NC(=O)CN1CCCCC1 | 1.5% | -0.7% | x | -3.3% | 3.2% | 5.7%
NC(=S)N/N=C\c1ccccc1OCc1ccccc1 | -4.2% | -18.3% | -15.3% | -5.8% | 5.6% | -8.5%
O=C(NC1CCCC1)c1cc(=O)[nH]c2ccccc12 | -3.0% | -5.1% | x | 3.8% | -0.6% | 28.3%
COc1ccc(C2C(C(=O)N3CCN(c4ccccc4)CC3)c3ccccc3C(=O)N2C)cc1 (stereo unspecified) | -6.7% | 0.4% | -12.8% | 0.9% | -9.5% | 20.6µM*

High-throughput results: PubChem, National Center for Advancing Translational Sciences (NCATS)
